# Screens: PubChem, National Center for Advancing Translational Sciences (NCATS)
# Only some compounds are listed: those with a hit (about 2.4% of all), similar ones and a draw of the others.
# Tb PGK inh = blocks T. brucei phosphoglycerate kinase; P07378; PGK/GAPDH coupled, Kinase-Glo luminescence, 60 min; Potency, µM (series often up to 57.5 µM), for inactives: top-dose activity change, negative = inhibition, most hits filed as inhibitors; 380,000 compounds, 0.043% hits; also: % is scaled to controls: 0 for no effect and ±100 for the full control effect; nearly all actives have a fitted effect of over 60% in size
#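 Luminescent ATP detection (Kinase-Glo Plus) follows a 60-minute room-temperature incubation, with wells lacking PGK as controls. Buffer: 100 mM TEA (pH 7.6), 5 mM MgCl2, 0.01% Tween-20. Coupling enzyme GAPDH (100 nM final) supplies unstable 1,3-BPG in-well.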
# POLI inh = DNA polymerase iota (human) inhibition; Q9UNA4; Pol iota fluorescent replication assay, 10 min; Potency, µM (top dose mostly 115 µM), for inactives: at the highest dose activity, negative = inhibition, hits mostly inhibitors; 390,000 compounds, 1% hits
#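 Fluorescent replication assay read twice, at 0 min and 10 min after adding 50 nM (final) substrate. Enzyme (10 nM) and compounds were first incubated 15 min at room temperature; enzyme-free buffer wells were negative controls.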
# Pol kappa inh = blocks human DNA polymerase kappa activity; purified Pol kappa, fluorescent DNA synthesis assay, 10 min; Potency, µM (top dose mostly 107 µM), for the others: top-dose activity, negative = inhibition, usual class: inhibitors; AID 588579; 400,000 compounds, 0.53% hits; also: % is scaled to controls: 0 for no effect and ±100 for the full control effect
# Target sequence (Q9UBT6 whole entry, looked up): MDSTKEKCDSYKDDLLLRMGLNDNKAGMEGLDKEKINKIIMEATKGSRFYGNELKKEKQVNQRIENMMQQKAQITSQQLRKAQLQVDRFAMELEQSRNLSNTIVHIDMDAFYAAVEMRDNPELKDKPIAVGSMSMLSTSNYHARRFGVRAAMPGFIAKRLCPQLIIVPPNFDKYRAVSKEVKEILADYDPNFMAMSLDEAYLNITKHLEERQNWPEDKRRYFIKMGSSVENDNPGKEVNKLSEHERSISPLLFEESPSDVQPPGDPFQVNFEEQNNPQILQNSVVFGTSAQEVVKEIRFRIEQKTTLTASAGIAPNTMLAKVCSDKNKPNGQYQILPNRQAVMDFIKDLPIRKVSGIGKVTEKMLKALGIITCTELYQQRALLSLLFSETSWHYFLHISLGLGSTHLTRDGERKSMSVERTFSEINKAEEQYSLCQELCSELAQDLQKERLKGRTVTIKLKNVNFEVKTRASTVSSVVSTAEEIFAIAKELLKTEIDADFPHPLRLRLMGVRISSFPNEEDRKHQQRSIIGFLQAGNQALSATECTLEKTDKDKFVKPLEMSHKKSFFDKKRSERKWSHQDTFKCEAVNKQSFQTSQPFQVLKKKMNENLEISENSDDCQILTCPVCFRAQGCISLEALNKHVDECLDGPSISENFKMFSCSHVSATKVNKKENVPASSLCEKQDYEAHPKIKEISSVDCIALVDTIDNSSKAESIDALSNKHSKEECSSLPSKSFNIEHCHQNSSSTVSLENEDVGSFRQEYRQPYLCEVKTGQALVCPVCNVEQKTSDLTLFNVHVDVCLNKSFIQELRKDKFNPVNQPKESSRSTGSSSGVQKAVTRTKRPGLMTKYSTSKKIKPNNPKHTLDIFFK
#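 Fluorescent qHTS in 1536-well format: enzyme (10 nM) and compound sat 15 min at room temperature before 50 nM substrate (final) was added. Signal taken at 0 and 10 min; no-enzyme buffer wells were negative controls.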
# Pol eta inh = DNA polymerase eta (human) inhibition. recombinant Pol eta, fluorescent DNA replication assay. AID 588591. 390,000 compounds, 1.2% hits. Potency, µM (top dose mostly 114 µM), inactives show at the top dose activity change, negative = inhibition, usual class: inhibitors. Q9Y253; also: % is scaled to controls: 0 for no effect and ±100 for the full control effect
#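 Fluorescent replication assay: 50 nM final substrate added after a 15 min room-temperature compound preincubation with 10 nM enzyme. Signal taken at 0 min and again at 10 min.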
# FEN1 inh = blocks human flap endonuclease 1; P39748; Recombinant FEN1 flap cleavage, fluorescence, 15 min; Potency, µM (highest dose often 114 µM), for inactives: at the top dose activity change, negative = inhibition, actives largely listed as inhibitors; 390,000 compounds, 0.35% hits; also: % is scaled to controls: 0 for no effect and ±100 for the full control effect; nearly all actives have a fitted effect of over 65% in size
#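 Enzyme 10 nM, 15 min RT preincubation with compound; start with substrate 50 nM final; reads at 0 and 15 min; qHTS titration, four-parameter Hill fit.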
# POLB inh = inhibitors of human DNA polymerase beta. P06746. Pol beta primer extension/strand displacement, fluorescence kinetic. Potency, µM (doses to about 114 µM), without a hit: at the top dose activity change, negative = inhibition, actives largely listed as inhibitors. 340,000 compounds, 1.3% hits; also: % is scaled to controls: 0 for no effect and ±100 for the full control effect
#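 Reaction started by 50 nM substrate onto compound-treated Pol beta (10 nM, 15 min preincubation, room temperature); plates read at 0 min and 10 min. Normalized concentration-effect data fitted by four-parameter Hill equation.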
# * hit, by the source's call; i = inactive; ? = inconclusive; . = no result given; ! = repeats disagree; [ ] = remark or other dose. Calls follow the shape of the dose curve; as a rule, active = well fitted curve in the direction sought with a large enough effect; inconclusive = small, poorly fitted or top-dose-only effect, or another doubt; inactive = no such curve, though single readings can be large; an effect the other way counts as inactive or inconclusive. Potency is read from the fitted curve at half-maximal effect.
SMILES,Tb PGK inh,POLI inh,Pol kappa inh,Pol eta inh,FEN1 inh,POLB inh
CCCCCCCC/C=C/CCCCCCCC(=O)NCCOP(=O)(O)O,.,.,-2%[60.1 µM],.,.,.
Cc1ccccc1-c1nc(CN2CCC(C(=O)NCc3ccccc3Cl)CC2)c(C)o1,-5%,48%,-1%,-22%,-5%,-15%
CC(=O)NCCNc1ncnc2ccc(-c3ccc(C(=O)N(C)C)cc3)cc12,.,.,-9%[60.1 µM],.,.,.
Nc1ccc2ccc(O)cc2c1,-6%,?,?,50µM*,?,.
Cc1ccc(C(=O)NCC(=O)OCC(=O)c2ccc3ccccc3c2)cc1,.,-16%,0%,.,4%,.
CCCCN=C1NN=C(c2ccc3c(c2)OCCO3)CS1,-2%,18%,2%,-16%,-18%,25%
Cc1ccc(-c2cc(NC(=O)COc3c(C)cc(C)cc3C)on2)cc1,2%,8%,15%,3%,23%,29%
Cc1ccccc1OCC(=O)OCC(=O)Nc1ccc2c(c1)OCCO2,-5%,13µM*,-4%,-3%,0%,.
CCCC(CCC(=O)Nc1cc([N+](=O)[O-])ccc1O)C(=O)O (stereo unspecified),1%,-11%,-15%,5%,1%,22µM*
Cc1[nH]c2c(ccc3cccnc32)c1C,-7%,65%,-6%,-18%,0%,1%
CCN(CC)CCCC(C)Nc1cc(/C=C/c2ccccc2Cl)nc2cc(Cl)ccc12 (stereo unspecified),.,71µM*,2%[19.4 µM],.,-26%,.
CNC(=O)c1cc(-c2cccs2)on1,.,3%,9%,.,-6%,.
COc1cc(-c2noc(-c3ccc(NCc4ccccc4)c([N+](=O)[O-])c3)n2)cc(OC)c1OC,4%,-8%,-15%,-16%,4%,45µM*
COc1cccc2sc(Nc3nc4ccc(NC(C)=O)cc4s3)nc12,-1%,16µM*,45µM*,?,?,?
O=C(NNC(=O)c1cc2cc3ccccc3nc2s1)c1cccc(C(F)(F)F)c1,-18%,?,?,?,-11%,22µM*
CN1CCc2nc3sc(C(=O)Nc4cccc(C#N)c4)c(N)c3cc2C1,.,?,0%,.,40µM*,-17%
Cn1nnnc1SCCCNCc1cccc(OCc2ccccc2)c1,12%,11%,-9%,-23%,20%,-2%
CCOc1ccc(NC2=CC(=O)C(=O)c3ccccc32)cc1,-20%,35µM*,-4%,40µM*,-18%,.
Nc1ncccc1C(=O)OCC(=O)NC1CCCCCC1,8%,23%,-26%,79µM*,15%,.
O=C(O)COc1nn(Cc2ccccc2)c2ccccc12,.,.,0%[19.4 µM],.,.,.
C=C1C=C(C(F)F)n2ncc(C(=O)NCc3ccc(OC)cc3)c2N1,.,13%,-13%,.,0%,.
O=C1OC(c2ccc3ccccc3c2O)(c2ccc3ccccc3c2O)c2ccccc21,-6%,?,?,25µM*,?,.
O=S(=O)(NCC(O)COCc1ccco1)c1cccs1 (stereo unspecified),?,22µM*,35µM*,20µM*,2%,22µM*
COc1cccc(OCc2nnc(SCC(=O)NCc3ccco3)n2CCc2ccccc2)c1,-13%,?,?,14µM*,-3%,22µM*
CCOc1ccc(/C=C/c2nc(C#N)c(NC(C)c3ccccc3)o2)cc1 (stereo unspecified),i,-9%,-7%,-20%,-4%,?
SMILES,Tb PGK inh,POLI inh,Pol kappa inh,Pol eta inh,FEN1 inh,POLB inh
COc1cc(/C=C2\C(=N)N3N=C(S(C)(=O)=O)SC3=NC2=O)ccc1OC(=O)c1ccco1,-13%,20µM*,-41%,22µM*,?,-13%
COc1ccc(C2=NN(C(=O)CSc3nc4ncc(Cl)cc4[nH]3)C(c3ccco3)C2)cc1 (stereo unspecified),6%,45µM*,89µM*,-11%,-3%,11%
CCCC[n+]1c(/C=C/c2ccc(N(C)C)cc2)sc2ccccc21,.,50µM*,?,.,50µM*,.
C#CCOCCOCCOCCNc1nc(N2CCN(C(=O)CCCCCCCCCCNC(=O)[C@H](CCCCN)n3cc(C[C@@H](C)CC)nn3)CC2)nc(N2CCN(C(=O)CCCCCCCCCCNC(=O)[C@H](CCCCN)n3cc(C[C@@H](C)CC)nn3)CC2)n1,-1%,20%,-3%,79µM*,22µM*,.
O=C(c1ccc2c(=O)n(CCc3ccccc3)c(=O)[nH]c2c1)N1CCN(C(=O)c2ccco2)CC1,.,0%,-10%,.,11%,.
CCOc1ccc(CCNC(=O)CCn2c(=O)c3cccn3c3ccc(F)cc32)cc1OCC,1%,1%,-7%,11%,9%,2%
Cc1ccc(S(=O)(=O)N2CCN(c3nc(-n4cccn4)nc4ccccc34)CC2)cc1,.,?,-3%,.,?,.
CCN1C(C(=O)c2ccccc2)=C(OC(=O)COc2ccc(C)cc2)c2ccccc2S1(=O)=O,1%,-12%,-23%,-13%,0%,-18%
C=CCSc1ncccc1C(=O)O,-9%,100µM*,-11%,-18%,2%,0%
Cc1ccc(/C=C/C(=O)Nc2nnc(SCc3ccc(C#N)cc3)s2)o1,-4%,40µM*,?,?,19%,21%
COc1ccc(/C=N/NC(=O)c2[nH]nc3c2CCc2ccccc2-3)cc1OC,-8%,-52%,?,?,?,11µM*
COc1ccc(-c2nc(-c3cccs3)c(-c3cccs3)[nH]2)cc1OC,6%,-8%,-23%,-13%,-20%,89µM*
O=C1NC(=S)/C(=C\c2ccc(-c3ccccc3Cl)o2)S1,-24%,?,?,16µM*,?,40µM*
Cc1ccc(S(=O)(=O)N2CN(CC3CCCO3)c3nc4ccccc4nc32)c(C)c1 (stereo unspecified),5%,71µM*,-18%,-18%,-1%,-8%
O=C(NCC(c1ccc2c(c1)OCO2)N1CCOCC1)C(=O)Nc1ccc(Cl)cc1 (stereo unspecified),-3%,-3%,-1%[60.1 µM],-1%,-6%,?
